Experimental data taken from PubChem BioAssay (NCATS).
Results filed as inconclusive are left out. Activity calls are given as the source filed them. Unless noted, the call rests on the fitted dose curve; in most records, active means well fitted curve in either direction with a large enough effect (not every such curve was filed as active); inconclusive means small, poorly fitted or top-dose-only effect, or another doubt; inactive means flat fitted curve, though single readings scatter.

Experiments:
[1] = target: Lysosomal acid glucosylceramidase (Homo sapiens) (UniProt P04062); assay: Glucocerebrosidase-p2 (AID 348; in the data active means potency below about 10 µM; further: potency means the concentration at half of the fitted maximal effect); conditions: purified GBA, blue fluorogenic substrate, 40 min
Procedure, shortened: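 Compounds titrated from 0.6 nM upwards against 0.2 nM enzyme in pH 5.9 citric acid/KH2PO4, taurocholate, tween-20; blue fluorogenic substrate 80 uM, 40 min room temperature, stopped and read Ex 365/Em 440 for AC50.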

[2] = AP1 Signaling Pathway (AID 357); conditions: ME-180 AP-1-bla reporter, EGF-induced, beta-lactamase ratio, 5 h; at 7.69 µM (top of the series) unless noted;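 further: ME-180 reporter cells stimulated with EGF at its EC50 level; on the % scale 0 is the no-effect control and ±100 the full control effect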
Procedure, shortened: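 Read-out was the 460nm/530nm emission ratio (excitation 405nm) after CCF4 loading for 2.5 hours at room temperature. Cells carried an AP-1-driven beta-lactamase reporter, were stimulated with EC50 EGF plus compound for 5 hours, and AC50 values came from titrations.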

[3] = target: Cytochrome P450 1A2 (Homo sapiens) (UniProt P05177); assay: p450-cyp1a2 (AID 410; calls by dose curve; further: potency means the concentration at half of the fitted maximal effect;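 on activity change, negative = inhibition: -100% = full effect of reference inhibitor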); conditions: recombinant CYP1A2, luciferin-ME demethylation, luminescence; series mostly up to 11.4 µM
Procedure, shortened: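 Luminescent readout of luciferin formed from Luciferin-ME by human CYP1A2; data normalized against complete inhibition by 57 uM furafylline. Enzyme 20nM, substrate 100uM at Km, 100mM KPO4 buffer, 60 min reaction at room temperature.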

[4] = NFAT Signaling Pathway (AID 444); conditions: Jurkat NFAT-bla M1, carbachol, beta-lactamase ratio, 5 h; at 7.69 µM (top of the series) unless noted;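 further: carbachol stimulus at about its EC50 of 1 µM final; on the % scale 0 is the no-effect control and ±100 the full control effect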
Procedure, shortened: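 Read-out: CCF4 FRET ratio (460 nm/530 nm) after 1 h RT dye loading, used for %activity and AC50 from titration series. Cells: Jurkat NFAT-β-lactamase/M1 line, treated with compound plus 1 uM carbachol for 5 h, 37 °C.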

[5] = Stat Signaling Pathway (AID 446); conditions: ME-180 SIE beta-lactamase reporter, IL-6 stimulated, 5 h; at 7.69 µM (top of the series) unless noted;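 further: ME-180 cervical cancer cells given 40 pM IL-6 alongside compound; SIE-controlled beta-lactamase reporter measured as 460/530 nm FRET emission ratio; on the % scale 0 is the no-effect control and ±100 the full control effect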
Procedure, shortened: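 Reporter line: ME-180 cervical carcinoma, SIE-beta-lactamase. Treatment: compound with 40 pM IL-6, 5 hrs, 37 C, in low-serum OPTI-MEM with 10 mM HEPES pH 7.3. Detection: 460/530 nm fluorescence.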

[6] = target: Glucocorticoid receptor (Homo sapiens) (UniProt P04150); assay: GR-GFP Redistribution (AID 450;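 active means compounds whose dose series gives a full or clear partial fitted curve of increased nuclear translocation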; further: potency means the concentration at half of the fitted maximal effect); conditions: U2OS GR-GFP nuclear translocation, laser cytometry, 2 h
[7] = target: Glucocorticoid receptor (Homo sapiens) (UniProt P04150); assay: GR-EFC Redistribution (AID 451; calls by dose curve; further: potency means the concentration at half of the fitted maximal effect); conditions: CHO-K1 GR-EFC translocation, beta-gal luminescence, 2 h
Procedure, shortened: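 Translocation of GR-ED fusion to nuclear EA restores b-gal, read by luminescence after 1 h room-temperature detection. Engineered CHO-K1 biosensor cells, 1,000/well, exposed 2 h at 37 C to titrations up to 46 uM final.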

[8] = target: Mitogen-activated protein kinase 10 (Mus musculus) (UniProt Q61831); assay: JNK3 AlphaScreen Assay (AID 530); conditions: JNK3 lysate, c-Jun phosphorylation; series mostly up to 11.4 µM;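 further: kinase came from lysate of stimulated human HepG2 cells; signal reports phosphorylation of biotinylated GST-cJun 1-79 at Ser73 with 10 µM ATP; on the % scale 0 is the no-effect control and ±100 the full control effect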
Procedure, shortened: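 Compound titrations were preincubated 15 minutes at room temperature with substrate, antibody and pre-activated JNK3-containing HepG2 lysate. Reactions were started with 10 uM ATP and stopped with EDTA-containing bead buffer for AlphaScreen detection.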

[9] = target: 3',5'-cyclic-AMP phosphodiesterase 4B (Homo sapiens) (UniProt Q07343); assay: qHTS Assay for Inhibitors of PDE-IV (AID 607; active means well fitted activation curve with a large enough effect in the main read-out, with a control signal flat, not every such curve was filed as active; further: % of control where 0% means no effect); conditions: HEK293 ACTOne CNG channel cells, membrane potential fluorescence; series mostly up to 22.9 µM
Procedure, shortened: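 Cell-based read-out of cAMP via a modified cyclic nucleotide-gated channel and membrane potential dye (535/590 nm) in HEK293 cells expressing PDE4 endogenously. Compounds tested up to 22.9 uM final; 100 uM RO 20-1724 reference.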

Chain of Cytochrome P450 1A2 (Homo sapiens) (P05177 whole entry, looked up): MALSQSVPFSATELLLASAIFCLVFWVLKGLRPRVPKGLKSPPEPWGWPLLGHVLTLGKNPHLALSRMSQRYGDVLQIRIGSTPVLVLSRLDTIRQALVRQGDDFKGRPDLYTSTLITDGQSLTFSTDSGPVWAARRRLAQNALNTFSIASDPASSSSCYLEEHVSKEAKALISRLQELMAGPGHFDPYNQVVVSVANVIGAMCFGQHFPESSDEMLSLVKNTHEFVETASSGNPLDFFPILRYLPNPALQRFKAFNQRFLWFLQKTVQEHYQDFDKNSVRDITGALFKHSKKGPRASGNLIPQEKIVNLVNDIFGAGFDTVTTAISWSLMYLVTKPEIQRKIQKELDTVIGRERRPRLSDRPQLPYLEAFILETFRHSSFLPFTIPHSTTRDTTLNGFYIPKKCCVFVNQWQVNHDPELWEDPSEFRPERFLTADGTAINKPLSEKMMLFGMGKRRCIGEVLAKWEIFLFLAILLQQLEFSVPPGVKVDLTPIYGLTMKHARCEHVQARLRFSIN
Chain of Glucocorticoid receptor (Homo sapiens) (P04150 whole entry, looked up, the tested form may be a part): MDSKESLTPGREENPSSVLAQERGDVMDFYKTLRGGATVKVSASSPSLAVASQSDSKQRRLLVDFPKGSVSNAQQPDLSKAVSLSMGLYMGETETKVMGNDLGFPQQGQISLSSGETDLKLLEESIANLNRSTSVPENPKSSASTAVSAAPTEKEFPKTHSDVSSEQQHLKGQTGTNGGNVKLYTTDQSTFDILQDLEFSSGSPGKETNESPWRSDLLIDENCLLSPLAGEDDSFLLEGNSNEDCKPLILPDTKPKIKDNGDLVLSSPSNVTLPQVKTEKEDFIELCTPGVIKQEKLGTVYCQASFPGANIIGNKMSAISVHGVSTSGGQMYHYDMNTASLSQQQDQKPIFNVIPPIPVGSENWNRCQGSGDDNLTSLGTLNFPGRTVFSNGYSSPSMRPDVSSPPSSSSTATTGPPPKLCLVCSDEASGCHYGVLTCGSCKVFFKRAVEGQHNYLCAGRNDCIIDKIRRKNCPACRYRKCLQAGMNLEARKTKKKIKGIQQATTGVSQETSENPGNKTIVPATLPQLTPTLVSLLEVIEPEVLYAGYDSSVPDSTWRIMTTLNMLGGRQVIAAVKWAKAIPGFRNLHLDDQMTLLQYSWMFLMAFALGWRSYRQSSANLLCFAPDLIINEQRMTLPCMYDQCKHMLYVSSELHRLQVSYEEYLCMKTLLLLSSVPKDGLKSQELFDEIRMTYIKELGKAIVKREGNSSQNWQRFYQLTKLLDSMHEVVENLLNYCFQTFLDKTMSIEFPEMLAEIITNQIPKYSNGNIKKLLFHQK
Chain of 3',5'-cyclic-AMP phosphodiesterase 4B (Homo sapiens) (Q07343 whole entry, looked up): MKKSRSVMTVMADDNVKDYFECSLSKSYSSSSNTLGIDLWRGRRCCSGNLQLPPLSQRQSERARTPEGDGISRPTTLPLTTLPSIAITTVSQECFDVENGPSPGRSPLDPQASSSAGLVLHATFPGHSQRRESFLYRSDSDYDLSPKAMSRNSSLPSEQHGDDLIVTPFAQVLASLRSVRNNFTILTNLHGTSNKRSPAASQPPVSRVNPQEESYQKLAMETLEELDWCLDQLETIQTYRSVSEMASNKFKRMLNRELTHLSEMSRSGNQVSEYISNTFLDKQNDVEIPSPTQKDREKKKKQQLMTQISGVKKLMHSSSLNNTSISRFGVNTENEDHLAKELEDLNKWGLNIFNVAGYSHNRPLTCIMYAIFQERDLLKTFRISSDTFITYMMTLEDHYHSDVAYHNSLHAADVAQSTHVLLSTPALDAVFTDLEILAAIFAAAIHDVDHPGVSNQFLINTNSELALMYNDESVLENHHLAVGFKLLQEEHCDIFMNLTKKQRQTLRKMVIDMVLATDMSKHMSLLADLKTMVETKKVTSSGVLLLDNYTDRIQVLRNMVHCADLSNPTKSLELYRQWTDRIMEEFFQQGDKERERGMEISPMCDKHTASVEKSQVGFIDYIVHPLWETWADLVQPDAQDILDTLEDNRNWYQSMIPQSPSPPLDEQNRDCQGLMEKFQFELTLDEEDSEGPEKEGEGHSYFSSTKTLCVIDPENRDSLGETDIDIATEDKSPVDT
Chain of Lysosomal acid glucosylceramidase (Homo sapiens) (P04062 whole entry, looked up): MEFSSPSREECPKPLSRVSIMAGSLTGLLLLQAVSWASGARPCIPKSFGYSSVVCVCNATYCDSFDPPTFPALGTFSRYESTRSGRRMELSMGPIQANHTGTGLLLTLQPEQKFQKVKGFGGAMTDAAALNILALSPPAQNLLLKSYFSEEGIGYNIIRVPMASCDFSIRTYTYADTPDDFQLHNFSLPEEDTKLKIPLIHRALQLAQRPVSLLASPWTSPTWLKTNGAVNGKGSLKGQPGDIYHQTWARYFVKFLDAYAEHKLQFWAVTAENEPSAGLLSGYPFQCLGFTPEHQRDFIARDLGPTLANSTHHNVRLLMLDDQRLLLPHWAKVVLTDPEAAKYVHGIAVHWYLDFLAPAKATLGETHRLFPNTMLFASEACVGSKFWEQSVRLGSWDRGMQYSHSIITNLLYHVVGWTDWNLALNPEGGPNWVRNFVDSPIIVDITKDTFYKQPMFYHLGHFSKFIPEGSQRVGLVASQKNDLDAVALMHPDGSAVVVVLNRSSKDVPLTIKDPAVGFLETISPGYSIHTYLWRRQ

O=C(Nc1ccc2oc(=O)c(C(=O)O)cc2c1)Oc1ccccc1
inactive: Potency [1] > 11.4 µM | activity change, negative = inhibition [2] -4.82% | activity change, negative = inhibition [3] -15.3% [at 2.29 µM] | activity change, negative = inhibition [4] 9.87% | activity, negative = inhibition [5] 1.95% | Potency [6] > 46 µM | Potency [7] > 9.22 µM | Potency [8] | Potency [9]

Cc1ccc(/C(C#N)=C/c2cccc([N+](=O)[O-])c2)cc1
inactive: Potency [1] > 11.4 µM | activity change, negative = inhibition [2] 15.2% | activity change, negative = inhibition [4] -0.124% | activity, negative = inhibition [5] 11.8% | Potency [6] > 46 µM | Potency [7] > 9.22 µM | Potency [8] | Potency [9]
active: Potency [3] 3.98 µM

CCON=C1C(C)(C)C(C)(C)C(C)(C)C1(C)C
inactive: Potency [1] > 11.4 µM | activity change, negative = inhibition [2] 1.12% | Potency [3] | activity change, negative = inhibition [4] 6.28% | activity, negative = inhibition [5] -3.9% | Potency [6] > 46 µM | Potency [7] > 9.22 µM | Potency [8] | Potency [9]

CN(C)CCCn1cnc2cc(Cl)c(Cl)cc21
inactive: Potency [1] > 11.4 µM | activity change, negative = inhibition [2] 1.9% | activity change, negative = inhibition [3] -20% [at 2.29 µM] | activity change, negative = inhibition [4] -23.5% | activity, negative = inhibition [5] 11.7% | Potency [6] > 46 µM | Potency [7] > 9.22 µM | Potency [8] | Potency [9]

Cc1cccc2c1Oc1ccccc1[C@@H]2NC(=O)c1ccc([N+](=O)[O-])cc1
inactive: Potency [1] > 11.4 µM | activity change, negative = inhibition [2] 0.106% | activity change, negative = inhibition [4] -2.92% | activity, negative = inhibition [5] -4.56% | Potency [6] > 46 µM | Potency [7] > 9.22 µM | Potency [8] | Potency [9]
active: Potency [3] 1 µM

COC(=O)[C@@H]1O[C@@H](SCCN)[C@@H](O)[C@H](O)[C@H]1O
inactive: Potency [1] > 11.4 µM | activity change, negative = inhibition [2] 0.576% | activity change, negative = inhibition [3] 10.2% [at 2.29 µM] | activity change, negative = inhibition [4] 2.51% | activity, negative = inhibition [5] -0.339% | Potency [6] > 46 µM | Potency [7] > 9.22 µM | Potency [8] | Potency [9]

O=[N+]([O-])c1ccc(NN=C2c3ccccc3Cc3ccccc32)c([N+](=O)[O-])c1
active: Potency [3] 0.794 µM
inactive: Potency [1] > 11.4 µM | activity change, negative = inhibition [2] 26.1% | activity change, negative = inhibition [4] -1.66% | activity, negative = inhibition [5] 19.7% | Potency [6] > 46 µM | Potency [7] > 9.22 µM | Potency [8] | Potency [9]

Cc1ncc(CSC(=N)N)n1Cc1ccccc1
inactive: Potency [1] > 11.4 µM | activity change, negative = inhibition [2] 6.64% | Potency [3] | activity change, negative = inhibition [4] -15.5% | activity, negative = inhibition [5] 4.51% | Potency [6] > 46 µM | Potency [7] > 9.22 µM | Potency [8] | Potency [9]

O=C(O)[C@H]1[C@H](C(=O)O)[C@H](C(=O)O)C[C@@H]1C(=O)O
inactive: Potency [1] > 11.4 µM | activity change, negative = inhibition [2] -1.4% | Potency [3] | activity change, negative = inhibition [4] 2.63% | activity, negative = inhibition [5] 4.24% | Potency [6] > 46 µM | Potency [7] > 9.22 µM | Potency [8] | Potency [9]

O=C(O)C[C@H](Cc1ccccc1)C(=O)O
inactive: Potency [1] > 11.4 µM | activity change, negative = inhibition [2] 11% | Potency [3] | activity change, negative = inhibition [4] 2.62% | activity, negative = inhibition [5] -5.23% | Potency [6] > 46 µM | Potency [7] > 9.22 µM | Potency [8] | Potency [9]

O=C1CCC(c2ccccc2)(c2ccccc2)CC1
inactive: Potency [1] > 11.4 µM | activity change, negative = inhibition [2] 5.18% | Potency [3] | activity change, negative = inhibition [4] -2.6% | activity, negative = inhibition [5] 1.75% | Potency [6] > 46 µM | Potency [7] > 9.22 µM | Potency [8] | Potency [9]

CN(C)CC(CN(C)C)c1ccccn1
inactive: Potency [1] > 11.4 µM | activity change, negative = inhibition [2] 3.76% | Potency [3] | activity change, negative = inhibition [4] 10.8% | activity, negative = inhibition [5] 1.27% | Potency [6] > 46 µM | Potency [7] > 9.22 µM | Potency [8] | Potency [9]

Nc1ccc(C(=O)C[C@H](N)C(=O)O)cc1O
inactive: Potency [1] > 11.4 µM | activity change, negative = inhibition [2] 8.27% | Potency [3] | activity change, negative = inhibition [4] -4.19% | activity, negative = inhibition [5] 6.37% | Potency [6] > 46 µM | Potency [7] > 9.22 µM | Potency [8] | Potency [9]

NC(N)=Nc1ccc(-c2ccc(N=C(N)N)cc2)cc1
inactive: Potency [1] > 11.4 µM | activity change, negative = inhibition [2] 1.56% | Potency [3] | activity change, negative = inhibition [4] 4.39% | activity, negative = inhibition [5] 0.358% | Potency [6] > 46 µM | Potency [7] > 9.22 µM | Potency [8] | Potency [9]

C[C@@](N)(/C=C\c1ccccc1)C(=O)O
inactive: Potency [1] > 11.4 µM | activity change, negative = inhibition [2] -1.95% | Potency [3] | activity change, negative = inhibition [4] 12% | activity, negative = inhibition [5] -3.44% | Potency [6] > 46 µM | Potency [7] > 9.22 µM | Potency [8] | Potency [9]

O=C1COC(c2ccccc2O)=NN1CCCN1CCCC1
inactive: Potency [1] > 11.4 µM | activity change, negative = inhibition [2] 5.73% | Potency [3] | activity change, negative = inhibition [4] -11.6% | activity, negative = inhibition [5] 5.21% | Potency [6] > 46 µM | Potency [7] > 9.22 µM | Potency [8] | Potency [9]
